Data as given in PubChem BioAssay AID493191 (Broad Institute, 2011).
The campaign covered roughly 1,300 compounds. About 330 (25%) were called active. These entries were drawn from the full list. Measured potencies and affinities stand elsewhere. Unmarked numbers belong to inactive results. The rule behind the calls is not given here.

Experiment: growth inhibition of MALME3 cells – cell-based, CellTiter-Glo, cherry-picked, orthogonal assay for MITF inhibitor project, dose response (AID 493191)
Conditions: MALME3 melanoma viability, CellTiter-Glo luminescence, 24 h; series mostly up to 35 µM; activity change, negative = inhibition: at the top concentration

SMILES | activity change, negative = inhibition [%]
O=C(N/N=C/c1cccc(Oc2ccc([N+](=O)[O-])cc2[N+](=O)[O-])c1)c1cncc(Br)c1 | -17.8
COc1cccc(/C=N/Nc2nc3ccccc3[nH]2)c1OC | 3.26
C[C@H]1CCC[C@]2(C)C[C@H]3OC(=O)C(CN4CCCCCC4)[C@H]3C=C12 (stereo partly specified) | -14.2
O=C(COC(=O)C1=COCCO1)Nc1c(F)cccc1F | 6.62
COc1cc(NC(=O)COc2cc(O)c3c(c2)OC(C)(C)CC3=O)cc(OC)c1OC | -9.31
O=C(Nc1ccccc1Cl)Nc1cccc2cccnc12 | -20.8
O=C(CCCCC(=O)NN=Cc1ccccc1O)NN=Cc1ccccc1O | -4.07
Oc1ccccc1/C=N/Nc1cccc2cccnc12 | -2.28
Cn1cccc1-c1cc(C(=O)N/N=C/c2cc(Br)ccc2O)[nH]n1 | -9.81
O=C(N/N=C/c1cc(Br)ccc1O)c1ccncc1 | -32.5
Cc1nc(NC(=O)C2CC2)sc1C(=O)Nc1ccccc1Cl | -0.052
COc1ccc(C(=O)/C=C(\C)Nc2ccc3c(c2)OCO3)cc1 | -1.82
COc1cc(C2C(C#N)=C(N)Oc3cc4c(cc32)OCO4)cc(OC)c1OC (stereo unspecified) | 10.1
O=C(Nc1nnc(Cc2ccccc2)s1)c1ccccc1 | 12.2
CCOc1ccc(NC(=O)Nc2cccc(C(=O)O)c2)cc1 | -33.2
CN(C)c1ccc(-n2cccc2/C=C/[N+](=O)[O-])cc1 | -41.8
Cc1cc(Cl)ccc1NC(=O)c1ccc2c(c1)OCO2 | 13.7
Cc1ccc(OCC(=O)Nc2cccc(C)n2)c(C)c1 | 5.8
COc1ccc(/C=C/C(=O)NC(=S)N2CCN(c3ccccc3OC)CC2)cc1 | -2.42
O=[N+]([O-])c1cc(S(=O)(=O)N2CCCCCC2)ccc1F | -22.2
COc1cccc(/C=C/C(=O)c2ccc3c(c2)OCCO3)c1OC | -7.96
CCN1CCN(c2ccc(S(=O)(=O)N3CCOCC3)cc2NC(=O)/C=C/c2ccc([N+](=O)[O-])cc2)CC1 | -29
CN(C)CCNc1ccc2nnn3c4ccc(O)cc4c(=O)c1c23 | -23.3
N=C1C(c2nc3ccccc3[nH]2)=C(O)CN1C1CCCCC1 | -0.094

SMILES | activity change, negative = inhibition [%]
COc1ccc(C(=O)NCCSc2ccccc2C)cc1 | -4.39
COc1ccc(/C=C2\Sc3ccc(C(=O)NCCN4CCCCCC4)cc3N(C)C2=O)cc1 | -30.5
O=C(NCCSc1ccccc1)c1ccccc1F | -4.77
CN(C)CCCNc1nc2sc3c(c2c(=O)n1CCc1ccccc1)CCCCC3 | -41.2
CC(C)(C)c1ccc(-c2cn(-c3ccc(Br)cc3)c3[n+]2CCCS3)cc1 | -35.8
OCc1ccc(N=Nc2ccccc2)cc1 | 4.1
CN(C)C1CCN(Cc2cc(COCc3ccccc3)c3cccnc3c2O)C1 (stereo unspecified) | -30.3
Oc1c(CN2CCCC2)cc(COCc2ccccc2)c2cccnc12 | -30.5
COc1cccc(CNc2nc3ccccc3n2C)c1O | -9.88
COC(=O)c1c(NC(=O)c2nc3ccccc3s2)sc2c1CC(C)(C)NC2(C)C | -5.34
O=C1c2ccccc2CN1c1ccccc1 | -4.28
CC(=O)Nc1ccc2c(c1)ncn2-c1ccccc1 | 1.87
O=C(NCc1csc(-c2cccs2)n1)C1CCC1 | 5.23
C/C(=N\NC(=O)C(C)Oc1ccc([N+](=O)[O-])cc1)c1ccccn1 (stereo unspecified) | -25.6
CC(=O)N(C1CC(C)C(C#N)(C#N)C1(C#N)C#N)N(C)C (stereo unspecified) | 45.4
COc1ccccc1N1C(=O)N(C(C)=O)C2C1Nc1ccccc1N2C (stereo unspecified) | -21
N#Cc1cnc2sc3ccccc3n2c1=N | -6.66
Cc1c(/C=C/C(=O)c2ccc(Cl)s2)cnn1C | 1.68
Cc1c(C=O)c2cc(OCc3ccccc3)ccc2n1C | 10.2
N#C/C(=C\C=C\c1ccccc1[N+](=O)[O-])C(=O)NC1CCCCC1 | -15.7
N#C/C(=C\C=C\c1ccccc1[N+](=O)[O-])C(=O)NCc1ccccc1 | -15.7
Nc1ncnc(Sc2ncccn2)c1[N+](=O)[O-] | 14.4
CC(C)C(=O)Nc1ccc2nn(-c3ccc(F)cc3)nc2c1 | 1.91
CS(=O)(=O)N1CCN(c2nc3ccc(Cl)cc3s2)CC1 | 14.2

SMILES | activity change, negative = inhibition [%]
CCCN1CCC(NCc2cn(C)nc2-c2ccc(Oc3ccccc3)cc2)CC1 | -33.6
CC(O)CNC(=O)C1CCN(Cc2ccc(OCc3ccccc3)cc2)CC1 (stereo unspecified) | -0.748
COC(=O)c1ccc(COc2ccc(C)cc2[N+](=O)[O-])o1 | 0.832
Cc1ccccc1NC(=O)Cc1nc(COC(=O)c2ccc(S(C)(=O)=O)c([N+](=O)[O-])c2)cs1 | -35.7
Cc1ccc(-c2n[nH]c(=O)c3ccccc23)cc1S(=O)(=O)NCC1CCCO1 (stereo unspecified) | -3.9
C=CCNC(=O)Cn1nnc(-c2ccc(-c3ccc(OC)cc3)cc2)n1 | -6.58
O=C(N/N=C/C=C/c1ccccc1)c1ccccn1 | 6.57
Cc1ccc(-c2cn3nc(C)c(C)nc3n2)cc1 | -19.4
Cc1ccc2oc(Nc3nc(C)c(C)c(C)n3)nc2c1 | -2.9
C=C1C(=O)C2=CC1CCC(=O)C1(C)CCC(OC(C)=O)C(C)(C)C1CC2O (stereo unspecified) | -43.8
O=C(NC(=S)Nc1ccccn1)c1cccc([N+](=O)[O-])c1 | -0.338
N/C(=N\OC(=O)c1ccccc1Cl)c1cccc([N+](=O)[O-])c1 | 3.35
COC(=O)c1ccc(Nc2cc(C)nc3ccc(C)cc23)cc1 | -5.79
CCOc1ccc2nc(C)cc(Nc3cccc([N+](=O)[O-])c3)c2c1 | -64.2
Clc1ccc(-c2c[n+](Cc3cccc(Cl)c3)c3n2CCC3)cc1 | -3.77
O=c1c2ccccc2cnn1CCOc1ccccc1 | -21.9
CS(=O)(=O)c1ccc2nc(NC(=O)c3ccccc3)sc2c1 | -14
O=[N+]([O-])c1cc(C(F)(F)F)ccc1NCCc1ccccn1 | 3.81
CS(=O)(=O)c1ccc(C(=O)OCC(=O)NCc2cccs2)cc1[N+](=O)[O-] | -38.8
O=C(O)c1cccc(NC(=O)c2cccc(NC(=O)C3CCCO3)c2)c1 (stereo unspecified) | 2.35
O=C(N/N=C/c1ccc([N+](=O)[O-])s1)c1ccccc1 | -49.8
Cc1ccc(C(=O)N/N=C\c2ccc([N+](=O)[O-])s2)cn1 | -42.5
C=C1CCC[C@]2(C)C[C@H]3OC(=O)C(CN4CCCCC4CO)[C@H]3CC12 (stereo partly specified) | 18
COc1cc(SC)ccc1C(=O)Nc1ncc(C)s1 | -18.2

SMILES | activity change, negative = inhibition [%]
O=C(NCc1ccccc1)C(=O)Nc1cccc(C(=O)O)c1 | 3.68
CC(C)(C)c1cc(NCCCn2ccnc2)n2ncc(-c3ccccc3)c2n1 | -26.9
Nc1ccc(-c2nc3c(Cl)cc(N)cc3[nH]2)cc1 | 7.31
Cc1c(C#N)c(O)n(CCO)c(=O)c1N=Nc1ccc2c(c1)COC2=O | -14.4
CCN(CC)c1ccc(/C=N/NC(=O)c2cccc(S(=O)(=O)N3CCOCC3)c2)c(O)c1 | -15.7
CCSc1nnc(NC(=O)C2CCCCC2)s1 | 6.64
O=C(CCl)N(Cc1cc(=O)[nH]c2ccccc12)c1ccccc1 | -29.2
O=C(CCl)N(c1ccccc1)c1c[nH]c2ccccc12 | -41.4
Clc1cccc(-c2nc(-c3ccccn3)no2)c1 | -33.8
Fc1ccccc1-c1nc(-c2ccncc2)no1 | -6.62
Clc1ccccc1CSc1nnc(-c2ccncc2)o1 | -8.1
CCOc1ccc(N(CC(=O)Nc2ccc(OC)cc2)S(C)(=O)=O)cc1 | -6.34
CCC(=O)Nc1cc2nn(-c3ccc(C)cc3)nc2cc1C | 5.18
CC(=O)SC(C[N+](=O)[O-])c1cn(C(C)=O)c2ccccc12 (stereo unspecified) | -33.7
CC1Cc2ccccc2N1C(=O)c1ccc(Br)o1 (stereo unspecified) | -23.8
CCOC(=O)/C=c1/s/c(=C/c2ccc3cc(OC)ccc3c2)c(=O)n1CC(=O)NCC1CCCO1 (stereo unspecified) | -15.4
O=C(Nc1ccc(-c2cn3c(n2)SCC3)cc1)c1ccco1 | -3.35
C/C(=N\NC(=O)C1COc2ccccc2O1)c1ccccn1 (stereo unspecified) | -16.7
O=C(NC1=NCCS1)C1COc2ccccc2O1 (stereo unspecified) | -18.9
O=[N+]([O-])c1ccc(N/N=C/C=C/c2ccco2)cc1 | -6.15
C/C(=N\NC(=O)COc1ccccc1-c1ccccc1)c1ccccn1 | -23
C=CCOc1ccc(/C=C2\SC(=S)N(CCC(=O)O)C2=O)cc1 | 8.72
Cc1c(C#N)c(NC(=O)CCl)n(Cc2cccs2)c1C | -41.2
O=C(NCc1cccs1)c1nc2c(nnn2Cc2ccccc2Cl)c(=O)[nH]1 | 0.593

SMILES | activity change, negative = inhibition [%]
CC(=O)Oc1c(C(=O)c2nnc(C)o2)c(=O)n(Cc2ccccc2)c2ccccc12 | -19.6
Cc1ccc(OCC(=O)N/N=C/c2ccc([N+](=O)[O-])o2)cc1 | -39.6
Cc1occc1C(=O)N/N=C/c1ccc(OCc2ccccc2)cc1 | -1.16
COc1ccc(/C=N/NC(=O)Cc2cccs2)cc1 | -1.89
Cc1ccc(SCCC(=O)N2CCC(C)CC2)cc1 | 7.77
Cc1cc(/C=C(\C#N)C(=O)O)c(C)n1CC(C)C | 11.7
Cc1ccc(SCCSc2ncccn2)cc1 | -13.9
Nc1c(-c2ccccc2)cnc2c(-c3ccccc3)cnn12 | -2.55
COc1ccccc1OCCN1CSC(=S)N(C)C1 | -42.5
O=C(Nc1ccc(F)cc1F)c1cc2ccccc2oc1=O | 6.79
COc1ccc(C(=O)CN2Cc3ccccc3C2=N)cc1 | -7.91
O=C(Nc1ccccc1)O/N=C/c1ccc(F)cc1 | -5.62
CC1(C)Cc2c(sc(NC(=O)c3ccc4ncsc4c3)c2C(N)=O)C(C)(C)N1 | -0.009
CCCN(CCC)C1=CC(=[N+]2CCCC2)CC(C)(C)C1 | -17.8
O=C(N/N=C/c1ccc(F)cc1)c1c(O)c2ccccc2[nH]c1=O | -2.15
Cc1ccc(NC(=O)c2cc3ccccc3oc2=O)cc1S(=O)(=O)N(C)C | -37.5
CC(C)C(=O)Nc1cccc(NC(=O)c2cc3ccccc3o2)c1 | -6.15
Cc1ccc(-c2nc(C#N)c(NCc3ccco3)o2)cc1 | -2.18
Cc1ccc2c(COC(=O)c3n[nH]c4ccccc34)cc(=O)oc2c1 | -17.5
N#C/C(C(=O)c1ccccc1)=C1/CCCCCN1 | -9.1
